# Results reported in PubChem BioAssay (Tox21).
# Where “and” joins values, the source holds several entries; their conditions need not be identical. Equal values may be shown once. Inconclusive results are not listed. Where a call stands in place of a potency, no number is given. Where a structure was tested more than once in an assay, its records may differ in their call. Calls of active or inactive are those of the source. Unless noted, the call rests on the fitted dose curve; in most records, active means well fitted curve in the direction sought with a large enough effect in the repeat runs; inconclusive means weak or mixed curves; inactive means no such curve, though single readings can be large; an effect the other way counts as inactive or inconclusive.
# Legend:
# [1] = qHTS assay to identify small molecule agonists of H2AX (AID 1224845; active means well fitted activation curve with a large enough effect in the signal ratio in the repeat runs, not every such curve was filed as active; the % refers to the signal ratio)
# Summary of the method: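 Phospho-H2AX Ser139 measured by HTRF (ex 320 nm; em 665 and 620 nm) after 24 hr antibody incubation. Compounds, 15 concentrations, 0.76% DMSO, were applied to CHO-K1 cells for 3hr at 37C before lysis.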
# [2] = qHTS assay to identify small molecule agonists of H2AX - cell viability counter screen (AID 1224847; calls by dose curve; further: top concentration of the series differs between compounds; nearly all actives have a fitted effect of over 30% in size)
# Summary of the method: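 Compounds tested at 15 concentrations were incubated 3 hr at 37C with wild-type CHO-K1 cells; cellular ATP-based luminescence (CellTiter-Glo) indicated viability.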
# [3] = qHTS RealTime-Glo MT Cell Viability Assay in HepG2 cells - 24 hour (AID 1224867); further: nearly all actives have a fitted effect of over 50% in size
# Summary of the method: (§1)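 qHTS, HepG2, 600 cells/well, RealTime-Glo (NanoLuc + prosubstrate) added with cells; 5 h preincubation; DMSO compound addition; 37 C; luminescence at 0/8/16/24/32/40 h.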
# [4] = qHTS RealTime-Glo MT Cell Viability Assay in HEK293 cells - 32 hour (AID 1224868); further: nearly all actives have a fitted effect of over 50% in size; further: potency means the concentration at half of the fitted maximal effect
# Summary of the method: (§2)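 Assay medium contained NanoLuc luciferase plus cell-permeant prosubstrate, added with HEK293 cells at 600 cells/well. After 5 h at 37 C/5% CO2 compounds were added; plates stayed at 37 C for 40 h with serial luminescence reads.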
# [5] = A CellTox Green Cytotoxicity Assay to monitor cytotoxicity in HEK293 cells - 0 hour (AID 1224869); further: nearly all actives have a fitted effect of over 50% in size; further: potency means the concentration at half of the fitted maximal effect
# Summary of the method: (§3)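 Cells (HEK293, 600/well) and dye reagent are dispensed together. After 5 h at 37 C, 23 nL compound is pinned in. Plates stay at 37 C for 40 h with fluorescence read at 0h, 8h, 16h, 24h, 32h and 40h.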
# [6] = qHTS RealTime-Glo MT Cell Viability Assay in HepG2 cells - 40 hour (AID 1224870); further: nearly all actives have a fitted effect of over 50% in size
# Summary of the method: (§4)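 Real-time viability: cells seeded at 600 per well together with NanoLuc and cell-permeant prosubstrate, compounds added after 5 h incubation. Luminescence tracked at 0, 8, 16, 24, 32 and 40 h of exposure.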
# [7] = qHTS RealTime-Glo MT Cell Viability Assay in HEK293 cells - 16 hour (AID 1224872)
# Summary of the method: as §2
# [8] = qHTS RealTime-Glo MT Cell Viability Assay in HepG2 cells - 8 hour (AID 1224873); further: nearly all actives have a fitted effect of over 55% in size
# Summary of the method: as §4
# [9] = qHTS RealTime-Glo MT Cell Viability Assay in HEK293 cells - 40 hour (AID 1224874); conditions: RealTime-Glo luminescence; max response: stronger effect = lower value; further: nearly all actives have a fitted effect of over 50% in size; further: potency means the concentration at half of the fitted maximal effect
# Summary of the method: (§5)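 Real-time viability in HEK293: signal arises when living cells convert a prosubstrate for NanoLuc in the medium, so luminescence tracks viable cell number. Compound (23 nL, DMSO) added 5 h post-seeding; kinetic reads at 0–40 h, 37 C.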
# [10] = A CellTox Green Cytotoxicity Assay to monitor cytotoxicity in HEK293 cells - 24 hour (AID 1224875); further: nearly all actives have a fitted effect of over 45% in size
# Summary of the method: as §3
# [11] = qHTS RealTime-Glo MT Cell Viability Assay in HepG2 cells - 32 hour (AID 1224877); further: nearly all actives have a fitted effect of over 55% in size
# Summary of the method: as §1
# [12] = qHTS RealTime-Glo MT Cell Viability Assay in HEK293 cells - 0 hour (AID 1224880); further: top concentration of the series differs between compounds; nearly all actives have a fitted effect of over 45% in size
# Summary of the method: as §5
# [13] = A CellTox Green Cytotoxicity Assay to monitor cytotoxicity in HEK293 cells - 32 hour (AID 1224881); further: nearly all actives have a fitted effect of over 40% in size; further: potency means the concentration at half of the fitted maximal effect
# Summary of the method: as §3
# [14] = qHTS assay to identify small molecule antagonists of the estrogen related receptor (ERR) signaling pathway from Tox21 library (AID 1224848); further: nearly all actives have a fitted effect of over 50% in size
# Summary of the method: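 Luciferase luminescence (ONE-Glo, 30 min room temperature) was the read-out. Cells of the NTP-supplied ERR line, 2,000 per well, were given 6 h at 37 C before compound addition in DMSO and 18 h exposure at 37 C.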
# [15] = qHTS assay to identify small molecule agonists of the estrogen related receptor (ERR) signaling pathway from Tox21 library (AID 1224849; calls by dose curve; further: nearly all actives have a fitted effect of over 15% in size); conditions: ERR reporter cell line, ONE-Glo luciferase, 18 h
# Summary of the method: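 Cells carrying the ERR reporter were plated and allowed to settle for 6 h, exposed to library compounds for 18 h at 37 C, then lysed with ONE-Glo and luminescence measured.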
# [16] = A CellTox Green Cytotoxicity Assay to monitor cytotoxicity in HEK293 cells - 40 hour (AID 1224871); further: nearly all actives have a fitted effect of over 45% in size
# Summary of the method: as §3
# [17] = A CellTox Green Cytotoxicity Assay to monitor cytotoxicity in HepG2 cells - 24 hour (AID 1224878); further: nearly all actives have a fitted effect of over 45% in size; further: potency means the concentration at half of the fitted maximal effect
# Summary of the method: (§6)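 Cells and non-lytic dye reagent are dispensed together (600 HepG2 cells/well) and incubated 5 h before DMSO compound transfer. Kinetic fluorescence is then recorded in the same wells during 40 h at 37 C.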
# [18] = A CellTox Green Cytotoxicity Assay to monitor cytotoxicity in HepG2 cells - 40 hour (AID 1224879); further: nearly all actives have a fitted effect of over 40% in size; further: potency means the concentration at half of the fitted maximal effect
# Summary of the method: as §6
# [19] = qHTS assay to identify small molecule agonists of the hypoxia (HIF-1) signaling pathway (AID 1224846; active means well fitted activation curve with a large enough effect in the signal ratio in the repeat runs, not every such curve was filed as active; the % refers to the signal ratio)
# Summary of the method: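 Compounds from the Tox21 10K library, dissolved in DMSO, are tested for induction of a hypoxia response element–controlled beta-lactamase reporter in ME-180 cells. Exposure lasts 17 hrs at 37C after a 5 hr settling period, followed by CCF4-AM FRET substrate.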
# [20] = A CellTox Green Cytotoxicity Assay to monitor cytotoxicity in HepG2 cells - 16 hour (AID 1224876); further: nearly all actives have a fitted effect of over 45% in size; further: potency means the concentration at half of the fitted maximal effect
# Summary of the method: as §6
structure (smiles),measurement,setting,value
CCn1cc(C(=O)O)c(=O)c2ccc(C)nc21,Potency,[1],inactive
same,Potency,[2],inactive
same,outcome,[3],inactive
same,Potency,[4],inactive
same,Potency,[5],inactive
same,outcome,[6],inactive
same,Potency,[7],inactive
same,outcome,[8],inactive
same,max response,[9],3.61% (inactive) and -3.49% (inactive) and 2.76% (inactive)
same,Potency,[10],inactive
same,outcome,[11],inactive
same,Potency,[12],inactive
same,Potency,[13],inactive
CCOC(=O)C(C)(C)Oc1ccc(Cl)cc1,Potency,[1],inactive
same,Potency,[2],inactive
same,Potency,[14],inactive
same,"activity change, positive = activation",[15]; at 42.5 µM (top of the series),1.46% (inactive)
same,"activity change, positive = activation",[15]; at 92.4 µM (top of the series),1.63% (inactive) and -0.349% (inactive)
same,outcome,[3],inactive
same,Potency,[4],inactive
same,Potency,[5],inactive
same,outcome,[6],inactive
same,Potency,[16],inactive
same,Potency,[7],inactive
same,outcome,[8],inactive
same,max response,[9],0.886% (inactive) and 6.32% (inactive) and -3.11% (inactive)
same,Potency,[10],inactive
same,outcome,[11],inactive
same,Potency,[17],inactive
same,Potency,[18],inactive
same,Potency,[12],inactive
same,Potency,[13],inactive
Nc1ccc(N=Nc2ccccc2)c(N)n1,Potency,[2],inactive
same,Potency,[4],43.9 µM (active) and 24.5 µM (active)
same,Potency,[5],inactive
same,outcome,[6],inactive
same,Potency,[16],inactive
same,outcome,[8],inactive
same,Potency,[9],24.7 µM (active) and 24.5 µM (active)
same,Potency,[10],inactive
same,outcome,[11],inactive
same,Potency,[17],34.9 µM (active) and 17.4 µM (active)
same,Potency,[18],34.9 µM (active) and 17.4 µM (active) and 26.8 µM (active)
same,Potency,[12],inactive
same,Potency,[13],inactive
CCCCOC(=O)CCCCCCCCC(=O)OCCCC,Potency,[1],inactive
same,outcome,[19],inactive
same,Potency,[2],inactive
same,Potency,[4],inactive
same,Potency,[5],inactive
same,outcome,[6],inactive
same,Potency,[7],inactive
same,outcome,[8],inactive
same,max response,[9],14.7% (inactive) and 5.35% (inactive)
same,Potency,[10],inactive
same,outcome,[11],inactive
same,Potency,[17],inactive
same,Potency,[18],inactive
same,Potency,[12],inactive
same,Potency,[13],inactive
Cc1cccc(Nc2cc(Cl)nc(SCC(=O)O)n2)c1C,Potency,[1],inactive
same,Potency,[2],inactive
same,Potency,[4],inactive
same,Potency,[5],inactive
same,outcome,[6],inactive
same,Potency,[7],inactive
same,outcome,[8],inactive
same,max response,[9],-8.11% (inactive) and -6.81% (inactive) and -0.208% (inactive)
same,Potency,[10],inactive
same,Potency,[20],inactive
same,outcome,[11],inactive
same,Potency,[18],inactive
same,Potency,[12],inactive
same,Potency,[13],inactive
CC(=O)CCC(C)C,Potency,[1],inactive
same,outcome,[19],inactive
same,Potency,[2],inactive
same,Potency,[4],inactive
same,Potency,[5],inactive and 38.9 µM (active)
same,outcome,[6],inactive
same,Potency,[7],inactive
same,outcome,[8],inactive
same,max response,[9],-1.02% (inactive) and 1.57% (inactive)
same,Potency,[20],inactive and 38.9 µM (active)
same,outcome,[11],inactive
same,Potency,[17],inactive and 38.9 µM (active)
same,Potency,[18],inactive and 27.5 µM (active)
same,Potency,[12],inactive
same,Potency,[13],inactive and 34.7 µM (active)
CC(=O)Oc1ccccc1C(=O)O,Potency,[1],inactive
same,Potency,[2],inactive
same,Potency,[4],inactive
same,Potency,[5],inactive
same,outcome,[6],inactive
same,Potency,[7],inactive
same,outcome,[8],inactive
same,max response,[9],-0.0178% (inactive) and 14.7% (inactive) and 2.62% (inactive)
same,Potency,[10],inactive
same,Potency,[20],inactive
same,outcome,[11],inactive
same,Potency,[17],inactive
same,Potency,[18],inactive
same,Potency,[12],inactive
same,Potency,[13],inactive
CC(=O)c1ccc(S(=O)(=O)NC(=O)NC2CCCCC2)cc1,Potency,[1],inactive
same,Potency,[2],inactive
same,Potency,[4],inactive
same,Potency,[5],inactive
same,outcome,[6],inactive
same,Potency,[7],inactive
same,outcome,[8],inactive
same,max response,[9],0.507% (inactive) and 8.7% (inactive) and 3.73% (inactive)
same,Potency,[10],inactive
same,Potency,[20],inactive
same,outcome,[11],inactive
same,Potency,[17],inactive
same,Potency,[18],inactive
same,Potency,[12],inactive
same,Potency,[13],inactive
COC(=O)c1ccc(O)cc1,Potency,[1],inactive
same,outcome,[19],inactive
same,Potency,[2],inactive
same,Potency,[5],inactive
same,Potency,[16],inactive
same,Potency,[10],inactive
same,Potency,[20],inactive
same,Potency,[18],inactive
same,Potency,[13],inactive
